# Results reported in paper PMC7862700, “An all-to-all approach to the identification of sequence-specific readers for epigenetic DNA modifications on cytosine”.
# Key:
# Test in all cases: DAPPL (digital affinity profiling via proximity ligation, sequencing); 10 mM Tris-HCl pH 7.5, 50 mM NaCl, 1 mM DTT, 4% glycerol, room temperature, 30 min; GST-TFs on glutathione beads, 16-mer random dsDNA library, 0.1% formaldehyde crosslink after washing; high values mean tight binding
# Conditions in all cases: protein: recombinant; tags: N-terminal GST; dsDNA, one strand shown
# FLI1 = biological target: T1, FLI1 (Homo sapiens, UniProt Q01543 1-452)
# T1 sequence: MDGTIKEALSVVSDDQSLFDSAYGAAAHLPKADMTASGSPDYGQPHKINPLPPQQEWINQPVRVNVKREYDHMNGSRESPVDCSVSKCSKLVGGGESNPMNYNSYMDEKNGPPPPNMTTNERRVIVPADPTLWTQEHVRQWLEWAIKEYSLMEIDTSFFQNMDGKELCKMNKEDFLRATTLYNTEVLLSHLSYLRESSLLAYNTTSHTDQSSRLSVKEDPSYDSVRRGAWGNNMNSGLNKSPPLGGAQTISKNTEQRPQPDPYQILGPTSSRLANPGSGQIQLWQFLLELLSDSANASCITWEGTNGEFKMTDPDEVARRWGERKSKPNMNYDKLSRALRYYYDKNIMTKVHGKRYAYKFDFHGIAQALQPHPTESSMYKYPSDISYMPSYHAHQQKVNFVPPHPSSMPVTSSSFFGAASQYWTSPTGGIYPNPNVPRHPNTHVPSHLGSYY
# Summary of the method: (§1)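 Yeast served to express human transcription factors as GST fusions, which were then captured on glutathione beads and labelled with DNA barcodes. Pooled with a tag-only sample, they were incubated with 200 nmole of a 16-mer random double-stranded DNA library for 30 min at room temperature in Tris/NaCl/DTT/glycerol buffer, washed, crosslinked with 0.1% formaldehyde, ligated by proximity, amplified by PCR and sequenced. Dividing each hexamer's read frequency for a factor by its frequency for the tag-only sample gives the binding signal.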
# ELK1 = biological target: T2, ELK1 (Homo sapiens, UniProt P19419 1-428)
# T2 sequence: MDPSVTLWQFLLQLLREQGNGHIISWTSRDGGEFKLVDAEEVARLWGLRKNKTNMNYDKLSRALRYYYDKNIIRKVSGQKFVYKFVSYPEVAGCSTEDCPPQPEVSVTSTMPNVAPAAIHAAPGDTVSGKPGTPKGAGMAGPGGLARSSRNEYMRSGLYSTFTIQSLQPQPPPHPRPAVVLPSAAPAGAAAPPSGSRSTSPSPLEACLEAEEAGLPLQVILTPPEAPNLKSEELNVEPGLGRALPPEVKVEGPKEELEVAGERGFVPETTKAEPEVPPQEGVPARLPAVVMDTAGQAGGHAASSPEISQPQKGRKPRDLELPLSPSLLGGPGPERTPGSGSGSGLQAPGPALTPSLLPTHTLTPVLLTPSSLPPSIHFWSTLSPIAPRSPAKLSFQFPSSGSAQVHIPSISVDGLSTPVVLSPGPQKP
# Summary of the method: as §1
# GABPA = biological target: T3, GABPA (Homo sapiens, UniProt Q06546 1-454)
# T3 sequence: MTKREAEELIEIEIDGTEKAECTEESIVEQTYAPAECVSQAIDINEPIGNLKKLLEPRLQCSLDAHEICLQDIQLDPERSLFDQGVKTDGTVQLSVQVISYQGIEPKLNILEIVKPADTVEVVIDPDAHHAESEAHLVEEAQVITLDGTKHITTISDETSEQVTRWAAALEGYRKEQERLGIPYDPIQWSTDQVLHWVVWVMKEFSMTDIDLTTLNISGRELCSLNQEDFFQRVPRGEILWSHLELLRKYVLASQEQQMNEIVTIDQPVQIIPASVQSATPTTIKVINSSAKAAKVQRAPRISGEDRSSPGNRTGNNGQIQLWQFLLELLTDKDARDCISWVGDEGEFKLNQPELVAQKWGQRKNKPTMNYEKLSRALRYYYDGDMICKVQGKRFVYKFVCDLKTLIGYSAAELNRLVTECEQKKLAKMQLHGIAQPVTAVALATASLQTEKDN
# Summary of the method: as §1
# ERG = biological target: T4, ERG (Homo sapiens, UniProt P11308 1-479)
# T4 sequence: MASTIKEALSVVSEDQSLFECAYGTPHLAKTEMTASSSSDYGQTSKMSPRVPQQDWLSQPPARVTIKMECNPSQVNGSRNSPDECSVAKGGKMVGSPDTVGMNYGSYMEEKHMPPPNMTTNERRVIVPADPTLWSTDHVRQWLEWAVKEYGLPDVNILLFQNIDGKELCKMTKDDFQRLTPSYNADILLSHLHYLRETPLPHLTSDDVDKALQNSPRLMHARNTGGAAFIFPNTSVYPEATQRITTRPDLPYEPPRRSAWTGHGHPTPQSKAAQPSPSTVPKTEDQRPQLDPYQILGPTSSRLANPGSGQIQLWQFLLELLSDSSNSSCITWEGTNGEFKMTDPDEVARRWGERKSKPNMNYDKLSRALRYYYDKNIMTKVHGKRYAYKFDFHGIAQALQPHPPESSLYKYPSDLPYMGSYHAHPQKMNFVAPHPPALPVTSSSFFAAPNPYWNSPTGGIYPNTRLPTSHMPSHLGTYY
# Summary of the method: as §1
# ELF1 = ELF1 (Homo sapiens, UniProt P32519 1-619)
# Chain of ELF1 (P32519 whole entry): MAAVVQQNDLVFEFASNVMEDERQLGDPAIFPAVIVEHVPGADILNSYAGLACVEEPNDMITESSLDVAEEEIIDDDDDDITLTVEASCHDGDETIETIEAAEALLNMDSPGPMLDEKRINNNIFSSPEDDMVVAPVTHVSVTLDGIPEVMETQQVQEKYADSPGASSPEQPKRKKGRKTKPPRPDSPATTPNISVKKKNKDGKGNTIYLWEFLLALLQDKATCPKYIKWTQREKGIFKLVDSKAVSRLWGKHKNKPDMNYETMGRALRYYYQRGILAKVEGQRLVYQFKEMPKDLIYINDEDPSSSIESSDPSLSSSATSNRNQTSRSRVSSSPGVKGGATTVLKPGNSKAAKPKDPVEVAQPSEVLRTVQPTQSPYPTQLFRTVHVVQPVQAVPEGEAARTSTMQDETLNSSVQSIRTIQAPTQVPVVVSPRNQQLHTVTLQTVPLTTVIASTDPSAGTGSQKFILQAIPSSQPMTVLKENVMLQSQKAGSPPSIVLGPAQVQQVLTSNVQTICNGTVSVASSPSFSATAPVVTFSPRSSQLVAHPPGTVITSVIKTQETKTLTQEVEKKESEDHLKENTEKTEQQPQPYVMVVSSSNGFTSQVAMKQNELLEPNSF
# Summary of the method: as §1
# EHF = biological target: T5, EHF (Homo sapiens, UniProt Q9NZC4 1-300)
# T5 sequence: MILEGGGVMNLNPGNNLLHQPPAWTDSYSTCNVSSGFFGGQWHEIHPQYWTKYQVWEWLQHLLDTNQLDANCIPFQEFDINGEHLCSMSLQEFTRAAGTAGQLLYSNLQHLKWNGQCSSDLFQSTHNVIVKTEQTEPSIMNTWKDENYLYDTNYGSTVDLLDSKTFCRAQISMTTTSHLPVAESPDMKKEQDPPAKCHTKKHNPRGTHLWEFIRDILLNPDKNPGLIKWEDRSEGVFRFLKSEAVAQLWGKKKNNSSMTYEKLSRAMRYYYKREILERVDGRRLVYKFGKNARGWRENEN
# Summary of the method: as §1
# SPI1 = SPI1 (Homo sapiens, UniProt P17947 1-270)
# Summary of the method: as §1
# SPIB = SPIB (Homo sapiens, UniProt Q01892 1-262)
# Chain of SPIB (Q01892 whole entry): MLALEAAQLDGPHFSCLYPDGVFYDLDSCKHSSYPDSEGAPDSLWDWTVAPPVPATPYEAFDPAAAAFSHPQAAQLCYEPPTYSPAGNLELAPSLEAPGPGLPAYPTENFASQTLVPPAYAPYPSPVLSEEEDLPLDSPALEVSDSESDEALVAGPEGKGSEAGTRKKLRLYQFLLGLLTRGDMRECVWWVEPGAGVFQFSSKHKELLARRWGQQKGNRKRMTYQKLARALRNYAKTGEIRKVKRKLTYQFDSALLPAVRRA
# Summary of the method: as §1
# ELK3 = biological target: T6, ELK3 (Homo sapiens, UniProt P41970 1-407)
# T6 sequence: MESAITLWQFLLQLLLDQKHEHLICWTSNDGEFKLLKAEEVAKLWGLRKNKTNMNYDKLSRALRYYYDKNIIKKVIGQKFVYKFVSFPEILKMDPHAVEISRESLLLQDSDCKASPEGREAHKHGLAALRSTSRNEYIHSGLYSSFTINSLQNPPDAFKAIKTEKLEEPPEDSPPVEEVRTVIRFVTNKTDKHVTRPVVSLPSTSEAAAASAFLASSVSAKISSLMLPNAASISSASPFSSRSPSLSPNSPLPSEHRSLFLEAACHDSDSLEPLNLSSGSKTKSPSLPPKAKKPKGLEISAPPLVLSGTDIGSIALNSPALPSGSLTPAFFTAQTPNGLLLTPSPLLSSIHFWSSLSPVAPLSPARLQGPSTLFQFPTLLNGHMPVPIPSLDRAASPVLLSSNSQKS
# Summary of the method: as §1
# FEV = biological target: T7, FEV (Homo sapiens, UniProt Q99581 1-238)
# T7 sequence: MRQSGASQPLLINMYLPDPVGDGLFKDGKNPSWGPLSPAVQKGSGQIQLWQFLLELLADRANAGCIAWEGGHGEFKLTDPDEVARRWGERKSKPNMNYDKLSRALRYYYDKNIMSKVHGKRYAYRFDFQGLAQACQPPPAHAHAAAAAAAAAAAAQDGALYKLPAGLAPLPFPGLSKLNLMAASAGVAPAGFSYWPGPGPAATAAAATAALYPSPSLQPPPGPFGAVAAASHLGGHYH
# Summary of the method: as §1
# ETV5 = ETV5 (Homo sapiens, UniProt P41161 1-510)
# Chain of ETV5 (P41161 whole entry): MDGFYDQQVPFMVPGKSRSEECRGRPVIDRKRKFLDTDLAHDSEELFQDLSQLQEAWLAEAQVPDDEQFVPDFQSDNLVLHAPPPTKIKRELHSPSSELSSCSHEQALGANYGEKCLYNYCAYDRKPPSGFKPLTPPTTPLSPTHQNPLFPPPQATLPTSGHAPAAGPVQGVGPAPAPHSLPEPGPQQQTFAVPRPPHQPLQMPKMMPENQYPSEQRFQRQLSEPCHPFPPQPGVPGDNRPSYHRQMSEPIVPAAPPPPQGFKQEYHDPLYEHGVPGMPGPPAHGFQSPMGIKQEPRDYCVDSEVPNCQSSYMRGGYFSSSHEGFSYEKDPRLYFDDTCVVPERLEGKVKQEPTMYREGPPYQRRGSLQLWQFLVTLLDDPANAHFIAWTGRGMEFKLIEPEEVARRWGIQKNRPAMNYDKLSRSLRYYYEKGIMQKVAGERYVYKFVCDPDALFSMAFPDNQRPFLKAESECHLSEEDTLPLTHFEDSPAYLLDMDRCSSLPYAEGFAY
# Summary of the method: as §1
# SPIC = biological target: T8, SPIC (Homo sapiens, UniProt Q8N5J4 1-248)
# T8 sequence: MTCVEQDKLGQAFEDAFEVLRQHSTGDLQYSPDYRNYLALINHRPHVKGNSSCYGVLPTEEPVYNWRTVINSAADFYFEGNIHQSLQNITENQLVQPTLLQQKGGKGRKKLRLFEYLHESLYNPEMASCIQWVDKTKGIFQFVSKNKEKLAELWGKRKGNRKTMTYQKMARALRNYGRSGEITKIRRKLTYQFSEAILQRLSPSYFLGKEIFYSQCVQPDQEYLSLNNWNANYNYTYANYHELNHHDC
# Summary of the method: as §1
# ELF4 = ELF4 (Homo sapiens, UniProt Q99607 1-663)
# Chain of ELF4 (Q99607 whole entry): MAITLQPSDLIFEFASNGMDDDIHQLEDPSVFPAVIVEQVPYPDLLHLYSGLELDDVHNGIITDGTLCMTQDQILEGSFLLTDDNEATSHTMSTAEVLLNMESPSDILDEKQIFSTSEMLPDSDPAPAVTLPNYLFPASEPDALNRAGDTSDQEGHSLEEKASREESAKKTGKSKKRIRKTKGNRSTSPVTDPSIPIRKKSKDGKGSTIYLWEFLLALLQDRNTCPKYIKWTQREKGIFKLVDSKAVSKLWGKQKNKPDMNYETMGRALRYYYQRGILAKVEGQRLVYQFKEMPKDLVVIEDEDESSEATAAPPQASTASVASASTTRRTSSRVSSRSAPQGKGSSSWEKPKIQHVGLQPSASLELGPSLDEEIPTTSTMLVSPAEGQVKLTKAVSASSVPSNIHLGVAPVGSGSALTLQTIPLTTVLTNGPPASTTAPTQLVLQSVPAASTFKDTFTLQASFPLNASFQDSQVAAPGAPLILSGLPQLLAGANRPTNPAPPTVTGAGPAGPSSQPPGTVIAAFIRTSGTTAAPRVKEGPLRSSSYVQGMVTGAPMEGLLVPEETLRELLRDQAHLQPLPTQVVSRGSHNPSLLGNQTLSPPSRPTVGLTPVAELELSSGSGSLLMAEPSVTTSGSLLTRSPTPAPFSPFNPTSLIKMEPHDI
# Summary of the method: as §1
# ELK4 = biological target: T9, ELK4 (Homo sapiens, UniProt P28324-2 1-405)
# T9 sequence: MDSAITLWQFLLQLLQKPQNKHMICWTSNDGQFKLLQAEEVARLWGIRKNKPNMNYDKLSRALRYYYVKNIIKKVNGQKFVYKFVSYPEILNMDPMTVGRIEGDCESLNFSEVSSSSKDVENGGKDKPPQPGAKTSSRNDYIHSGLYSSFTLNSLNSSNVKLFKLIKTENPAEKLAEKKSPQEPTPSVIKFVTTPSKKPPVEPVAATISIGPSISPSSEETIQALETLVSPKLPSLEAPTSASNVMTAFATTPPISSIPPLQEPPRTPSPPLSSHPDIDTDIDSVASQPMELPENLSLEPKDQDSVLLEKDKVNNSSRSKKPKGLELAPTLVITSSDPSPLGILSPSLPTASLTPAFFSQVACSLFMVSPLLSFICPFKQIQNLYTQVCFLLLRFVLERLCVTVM
# Summary of the method: as §1
# ETV2 = biological target: T10, ETV2 (Homo sapiens, UniProt O00321 1-342)
# T10 sequence: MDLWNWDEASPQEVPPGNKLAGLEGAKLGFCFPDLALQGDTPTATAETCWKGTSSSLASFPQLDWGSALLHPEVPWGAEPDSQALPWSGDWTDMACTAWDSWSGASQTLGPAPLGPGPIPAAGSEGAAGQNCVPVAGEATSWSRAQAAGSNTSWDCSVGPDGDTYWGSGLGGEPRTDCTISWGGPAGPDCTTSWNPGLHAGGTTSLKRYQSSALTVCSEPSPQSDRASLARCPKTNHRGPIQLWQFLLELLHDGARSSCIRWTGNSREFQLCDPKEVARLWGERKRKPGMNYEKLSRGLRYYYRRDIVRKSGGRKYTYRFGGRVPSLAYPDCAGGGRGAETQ
# Summary of the method: as §1
# ELF3 = biological target: T11, ELF3 (Homo sapiens, UniProt P78545 1-371)
# T11 sequence: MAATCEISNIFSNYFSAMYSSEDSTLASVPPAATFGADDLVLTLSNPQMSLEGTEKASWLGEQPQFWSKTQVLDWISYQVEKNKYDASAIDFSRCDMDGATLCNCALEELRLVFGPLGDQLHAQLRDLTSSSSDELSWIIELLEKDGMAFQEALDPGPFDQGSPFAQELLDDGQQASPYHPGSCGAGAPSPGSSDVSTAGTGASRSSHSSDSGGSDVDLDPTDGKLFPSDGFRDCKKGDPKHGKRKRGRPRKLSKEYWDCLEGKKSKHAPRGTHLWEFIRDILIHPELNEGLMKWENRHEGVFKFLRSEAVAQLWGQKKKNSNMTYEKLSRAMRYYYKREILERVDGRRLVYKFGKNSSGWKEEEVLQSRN
# Summary of the method: as §1
# ETV1 = ETV1 (Homo sapiens, UniProt P50549 1-477)
# Chain of ETV1 (P50549 whole entry): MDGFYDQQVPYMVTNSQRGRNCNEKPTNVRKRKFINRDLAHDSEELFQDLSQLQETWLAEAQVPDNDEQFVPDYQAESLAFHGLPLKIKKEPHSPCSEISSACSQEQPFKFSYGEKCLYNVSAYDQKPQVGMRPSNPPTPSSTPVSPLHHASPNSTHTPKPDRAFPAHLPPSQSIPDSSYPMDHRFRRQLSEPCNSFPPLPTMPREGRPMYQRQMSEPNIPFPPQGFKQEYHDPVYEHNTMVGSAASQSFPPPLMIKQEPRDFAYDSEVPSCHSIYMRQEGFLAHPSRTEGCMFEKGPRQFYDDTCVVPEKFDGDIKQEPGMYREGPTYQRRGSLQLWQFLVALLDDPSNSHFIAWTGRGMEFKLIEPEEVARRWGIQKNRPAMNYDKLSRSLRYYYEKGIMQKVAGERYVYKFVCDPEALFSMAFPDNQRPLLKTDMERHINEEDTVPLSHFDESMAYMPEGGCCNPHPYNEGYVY
# Summary of the method: as §1
sequence,measurement,setting,value
CAAATG,binding signal,FLI1,"1.11 fold enrichment (6-mer frequency, TF over GST control)"
same,binding signal,ELK1,"1.16 fold enrichment (6-mer frequency, TF over GST control)"
same,binding signal,GABPA,"1.08 fold enrichment (6-mer frequency, TF over GST control)"
same,binding signal,ERG,"1.16 fold enrichment (6-mer frequency, TF over GST control)"
same,binding signal,ELF1,"1.22 fold enrichment (6-mer frequency, TF over GST control)"
same,binding signal,EHF,"1.1 fold enrichment (6-mer frequency, TF over GST control)"
same,binding signal,SPI1,"1.25 fold enrichment (6-mer frequency, TF over GST control)"
same,binding signal,SPIB,"1.13 fold enrichment (6-mer frequency, TF over GST control)"
same,binding signal,ELK3,"1.09 fold enrichment (6-mer frequency, TF over GST control)"
same,binding signal,FEV,"1.11 fold enrichment (6-mer frequency, TF over GST control)"
same,binding signal,ETV5,"1.09 fold enrichment (6-mer frequency, TF over GST control)"
same,binding signal,SPIC,"1.01 fold enrichment (6-mer frequency, TF over GST control)"
same,binding signal,ELF4,"1.15 fold enrichment (6-mer frequency, TF over GST control)"
same,binding signal,ELK4,"1.11 fold enrichment (6-mer frequency, TF over GST control)"
same,binding signal,ETV2,"1.19 fold enrichment (6-mer frequency, TF over GST control)"
same,binding signal,ELF3,"1.15 fold enrichment (6-mer frequency, TF over GST control)"
same,binding signal,ETV1,"1.19 fold enrichment (6-mer frequency, TF over GST control)"
